Data from the supplement of paper PMC13380429.

Tested on: Vero E6 infected with SARS-CoV-2
Assay: inhibition of SARS-CoV-2 cytopathic effect; higher = more antiviral protection, active = above 15
Conditions: 48 h

Measured: inhibition of SARS-CoV-2 cytopathic effect

C=CCN1CC[C@]23c4c5ccc(O)c4O[C@H]2/C(=N/NC(=O)c2ccccc2)CC[C@@]3(O)[C@H]1C5 [naloxone-benzoylhydrazone]
inactive: 1 nM -0.04% | 8.33 nM 0.97% | 100 nM 0.75% | 833.33 nM 5.45% | 10000 nM 0.69%

O=C(O)CCCN1C(=O)c2cccc3cccc(c23)C1=O [isodibut]
inactive: 1 nM -4.53% | 8.33 nM -1.77% | 100 nM -4.8% | 833.33 nM -0.3% | 10000 nM -2.2%

CCCCCCCCCCCCCCCC[N+](C)(C)C [cetrimonium]
inactive: 1 nM 1.02% | 8.33 nM -0.39% | 100 nM 0.2% | 833.33 nM -3.96% | 10000 nM -18.4%

Cn1ccnc1S [methimazole]
inactive: 1 nM 0.07% | 8.33 nM 2.09% | 100 nM 0.26% | 833.33 nM 0.56% | 10000 nM 0.22%

COc1ccc(CCN2CCN(CCCc3ccccc3)CC2)cc1OC [cutamesine]
inactive: 1 nM 1.71% | 8.33 nM 0.69% | 100 nM 3.33% | 833.33 nM 2.23% | 10000 nM -5.76%

CC(C)C[C@@H](NC(=O)[C@H](Cc1ccccc1)NC(=O)CNC(=O)[C@@H](C)NC(=O)[C@@H](N)Cc1ccc(O)cc1)C(=O)O
inactive: 1 nM -0.21% | 8.33 nM 3.3% | 100 nM 1.72% | 833.33 nM 2.13% | 10000 nM 0%

COc1ccc(-c2cnc3c(-c4cccc5ncccc45)cnn3c2)cc1
inactive: 1 nM -0.88% | 8.33 nM -0.75% | 100 nM 0.925% | 833.33 nM -0.45% | 10000 nM 0.53%

CCOC(=O)Nc1ccc2c(c1)N(C(=O)CCN(CC)CC)c1ccccc1S2 [ethacizin]
inactive: 1 nM -5.42% | 8.33 nM -5.11% | 100 nM -2.38% | 833.33 nM -1.38% | 10000 nM 2.9%

Cc1[nH]cnc1CN1CCc2c(c3ccccc3n2C)C1=O [alosetron]
inactive: 1 nM -0.13% | 8.33 nM -3.23% | 100 nM -3.51% | 833.33 nM -1.58% | 10000 nM -2.24%

c1coc(-c2nnc3sc(C4CCCCC4)nn23)c1 [cardionogen-1]
inactive: 1 nM -0.83% | 8.33 nM -0.13% | 100 nM 0.69% | 833.33 nM -1.37% | 10000 nM -1.68%

Cc1cnc(CNC(=O)c2c(=O)c3ccc(N4CCCN(C)CC4)nc3n3c2sc2ccccc23)cn1
inactive: 1 nM 0.83% | 8.33 nM -2.59% | 100 nM -1.2% | 833.33 nM 4.48% | 10000 nM 0.59%

Cc1cc(C(=CNc2ccc(Cl)cc2)C(=O)Nc2ccc(Cl)cc2)on1
inactive: 1 nM -1.14% | 8.33 nM -1.99% | 100 nM -2% | 833.33 nM -0.86% | 10000 nM 0.28%

CCCN(CCC)C(=O)C(CCC(=O)O)NC(=O)c1ccccc1 (stereo not given) [proglumide]
inactive: 1 nM 2.27% | 8.33 nM -2.46% | 100 nM -0.81% | 833.33 nM 2.34% | 10000 nM -1.09%

CC1CCN(C(c2ccc(F)cc2)c2ccc(C(C)C(=O)O)cc2-c2ccc(C(F)(F)F)cc2)CC1 (stereo not given)
inactive: 1 nM 3.01% | 8.33 nM -0.54% | 100 nM -0.83% | 833.33 nM -0.11% | 10000 nM -6.62%

N.N.O=C([O-])C[O-].[Pt+2] [nedaplatin]
inactive: 1 nM -3.28% | 8.33 nM -2.76% | 100 nM -0.64% | 833.33 nM -1.21% | 10000 nM -2.85%

O=C(Nc1cccc(Cl)c1)c1ccccn1
inactive: 1 nM 0.86% | 8.33 nM -0.89% | 100 nM -2.59% | 833.33 nM 0.62% | 10000 nM 0.73%

O=C(O)CCCc1c[nH]c2ccccc12 [3-indolebutyric-acid]
inactive: 1 nM -1.83% | 8.33 nM -1.26% | 100 nM 0.03% | 833.33 nM -3.61% | 10000 nM -2.44%

Cc1cn([C@@H]2C[C@@H](O)[C@H](CO)O2)c(=O)[nH]c1=O [telbivudine]
inactive: 1 nM 1% | 8.33 nM -1.65% | 100 nM -1.15% | 833.33 nM -0.26% | 10000 nM 2.12%

CC[C@@H]1Cn2c(c3nc(-c4ccccc4)nc-3n(C)c2=O)N1
inactive: 1 nM -0.6% | 8.33 nM -0.25% | 100 nM -1.09% | 833.33 nM 0.66% | 10000 nM 1.21%

CCc1cnc(N2CCC(c3nc(COc4ccc(-n5cnnn5)cc4)cs3)CC2)nc1
inactive: 1 nM 1.55% | 8.33 nM -3.29% | 100 nM -4.15% | 833.33 nM -3.29% | 10000 nM 0.22%

Nc1ccn([C@H]2C[C@H](O)[C@@H](CO)O2)c(=O)n1 [torcitabine]
inactive: 1 nM -1.42% | 8.33 nM -0.61% | 100 nM 0.39% | 833.33 nM -0.39% | 10000 nM 1.92%

Cc1c(C(=O)NC2CCCCC2)sc2nc3ccc(N)cc3n12
inactive: 1 nM 0.16% | 8.33 nM -2.6% | 100 nM -1.92% | 833.33 nM -0.52% | 10000 nM 0.2%

Cc1ccc(C[N+](C)(C)C)o1 [5-methylfurmethiodide]
inactive: 1 nM -1.33% | 8.33 nM -0.75% | 100 nM -0.64% | 833.33 nM -0.84% | 10000 nM 0.7%

CC1(C)S[C@@H]2[C@H](NC(=O)C(C(=O)O)c3ccccc3)C(=O)N2[C@H]1C(=O)O (stereo not given in full) [carbenicillin]
inactive: 1 nM 2.76% | 8.33 nM 1.83% | 100 nM 0.55% | 833.33 nM 2.42% | 10000 nM 0.1%

COC(=O)[C@H](c1ccccc1Cl)N1CCc2sccc2C1 [clopidogrel]
inactive: 1 nM 0.4% | 8.33 nM 0.66% | 100 nM 1.82% | 833.33 nM -3.38% | 10000 nM -0.85%

N#C/C(=C\c1ccc(O)c(O)c1)C(=O)NCCCCc1ccccc1
inactive: 1 nM 0.51% | 8.33 nM 1.37% | 100 nM 1.91% | 833.33 nM 0.14% | 10000 nM -0.03%

Cc1cc(C(=O)Nc2cc(Oc3ccc4nc(NC(=O)C5CC5)cn4n3)ccc2C)n(C)n1
inactive: 1 nM -0.96% | 8.33 nM -3.26% | 100 nM -4.84% | 833.33 nM -7.63% | 10000 nM -4.87%

O=S(=O)(c1ccccc1)N(CC(F)(F)F)c1ccc(C(O)(C(F)(F)F)C(F)(F)F)cc1
inactive: 1 nM 1.99% | 8.33 nM 0.95% | 100 nM -0.31% | 833.33 nM 2.71% | 10000 nM -0.14%

O=S(=O)(N[C@H](CO)C(C(F)(F)F)C(F)(F)F)c1ccc(Cl)s1 [begacestat]
inactive: 1 nM -4.03% | 8.33 nM -5.1% | 100 nM -1.3% | 833.33 nM -4.51% | 10000 nM -7.85%

O=C(NC(=O)c1c(F)cccc1Cl)NC1c2ccccc2-c2ccccc21
inactive: 1 nM -0.23% | 8.33 nM -0.67% | 100 nM 1.6% | 833.33 nM 2.13% | 10000 nM 0.4%

CCOc1ccccc1-n1c(C(C)N2CCN(C(=O)COc3ccc(Cl)cc3)CC2)nc2ccccc2c1=O (stereo not given) [erastin]
inactive: 1 nM -2.42% | 8.33 nM -0.63% | 100 nM -0.86% | 833.33 nM -2.74% | 10000 nM 7.21%

CC[C@H](C)n1cc(C)c2c(C(=O)NCc3c(C)cc(C)[nH]c3=O)cc(-c3ccc(N4CCNCC4)nc3)cc21
inactive: 1 nM 1.2% | 8.33 nM 2.76% | 100 nM 2.26% | 833.33 nM 1.5% | 10000 nM -4.63%

CC(C)OC(=O)N1CCC(Oc2ncnc3c2cnn3-c2ccc(S(C)(=O)=O)cc2F)CC1
inactive: 1 nM -4.65% | 8.33 nM -1.23% | 100 nM 2.78% | 833.33 nM -0.97% | 10000 nM -1.25%

CCCn1c(=O)[nH]c2nc(-c3ccc(S(=O)(=O)N4CCN(c5ccc(Cl)cc5)CC4)cc3)[nH]c2c1=O
inactive: 1 nM -0.12% | 8.33 nM 0.44% | 100 nM -0.16% | 833.33 nM 1.71% | 10000 nM 1.22%

COc1ccc(C2=N[C@@H](c3ccc(Cl)cc3)[C@@H](c3ccc(Cl)cc3)N2C(=O)N2CCNC(=O)C2)c(OC(C)C)c1 [nutlin-3]
inactive: 1 nM 1.71% | 8.33 nM 1.61% | 100 nM 5.23% | 833.33 nM 5.08% | 10000 nM 3.38%

COc1ccc(OC)c([C@@H](O)CNC(=O)CN)c1 [midodrine]
inactive: 1 nM 1.29% | 8.33 nM 3.25% | 100 nM -1.42% | 833.33 nM 0.19% | 10000 nM -0.39%

OCCCCO [1,4-butanediol]
inactive: 1 nM -4.4% | 8.33 nM -1.22% | 100 nM -1.14% | 833.33 nM 0.26% | 10000 nM -1.17%

COc1cc(-c2ccc(=O)[nH]n2)ccc1OC(F)F [zardaverine]
inactive: 1 nM 0.13% | 8.33 nM 1.54% | 100 nM 0.67% | 833.33 nM 0.7% | 10000 nM 2.13%

CCC(=O)O[C@H](CC(=O)O)C[N+](C)(C)C [levocarnitine-propionate]
inactive: 1 nM -0.81% | 8.33 nM 4.36% | 100 nM 0.32% | 833.33 nM 3.36% | 10000 nM 0.31%

CCn1cc(C(=O)O)c(=O)c2cc3c(cc21)OCO3 [oxolinic-acid]
inactive: 1 nM -1.5% | 8.33 nM 0.26% | 100 nM -1.8% | 833.33 nM -0.9% | 10000 nM -3.06%

CC(Cc1ccc(O)cc1)NCC(O)c1cc(O)cc(O)c1 (stereo not given) [fenoterol]
inactive: 1 nM 2.01% | 8.33 nM 0.82% | 100 nM 2.19% | 833.33 nM 2.52% | 10000 nM 0.86%
